Sm TGR inh: blocks Schistosoma mansoni thioredoxin glutathione reductase; Q962Y6; Potency, µM (highest dose often 114 µM), for the others: at the highest dose activity change, negative = inhibition, hits mostly inhibitors; AID 485364; 360,000 tested, 3% active; purified TGR, DTNB reduction, TNB absorbance 405 nm; further: potency means the concentration at half of the fitted maximal effect; nearly all actives have a fitted effect of over 60% in size
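First, TGR (20 nM dispensed) and NADPH were mixed with compound. Second, a 15 min room-temperature incubation followed. Third, further NADPH and then DTNB were added to start the reaction. Finally, TNB absorbance was monitored kinetically.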
FMDV antiviral: antivirals against foot and mouth disease virus; Potency, µM (doses to about 57.9 µM), inactives show at the top dose activity change, negative = inhibition, most hits filed as inhibitors; FMDV antiviral cell-based qHTS; AID 1159524; 410,000 tested, 1.2% active; calls by dose curve; tested in HEK293T cells; further: read-out not given here; potency means the concentration at half of the fitted maximal effect; nearly all actives have a fitted effect of over 45% in size
HCMV inh: human cytomegalovirus inhibition; HFF cells, HCMV-luciferase reporter, 72 h; active compounds read low; activity change, negative = inhibition, % at 57.5 µM; 410,000 tested, 4.5% active; AID 1259415; in the data active means activity change below about -60%; inconclusive means no clear call, values can overlap the other calls; inactive means above about -39%
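Compounds were evaluated in HFFs infected with an HCMV luciferase reporter virus (MOI 1 PFU/cell). Luciferase in lysates collected 72 h post infection served as the replication measure.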
HCV inhibitor: blocks hepatitis C virus | AID 651820 | Huh7.5.1 HCVcc-Cre infection, luciferase reporter, 44 h | 340,000 tested, 3.4% active | Potency, µM (doses to about 41.8 µM), for inactives: at the top dose activity change, negative = inhibition, usual class: inhibitors; further: potency means the concentration at half of the fitted maximal effect
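After 44 h co-culture of compound, cells and HCVcc-Cre (~0.5 moi), substrate is added for 15 min at room temperature and luciferase measured over 15 sec. Cells were seeded at 1,000/well and pre-cultured 4 h.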
VACV Venus inh: vaccinia inhibition (Venus reporter). Vaccinia virus Venus reporter expression, fluorescence. 330,000 tested, 0.46% active. Potency, µM (series often up to 36.5 µM), without a hit: at the top dose activity change, negative = inhibition, actives largely listed as inhibitors; calls by dose curve; tested in A549 cells; further: potency means the concentration at half of the fitted maximal effect; nearly all actives have a fitted effect of over 30% in size
VACV mCherry inh: vaccinia inhibition (mCherry reporter); 310,000 tested, 0.63% active; Vaccinia virus mCherry reporter infection, fluorescence; Potency, µM (series often up to 36.5 µM), inactives show at the top dose activity change, negative = inhibition, most hits filed as inhibitors; calls by dose curve; tested in A549 cells; further: potency means the concentration at half of the fitted maximal effect; nearly all actives have a fitted effect of over 35% in size
Numbers without * were called inactive; i = inactive; u = inconclusive; x = no result shown. Most compounds without a hit are left out; they make up all but 9.3% or so of the library. Unless noted, the call rests on the fitted dose curve; in most records, active means well fitted curve in the direction sought with a large enough effect; inconclusive means small, poorly fitted or top-dose-only effect, or another doubt; inactive means no such curve, though single readings can be large; an effect the other way counts as inactive or inconclusive. On the % scale 0 is the no-effect control and ±100 the full control effect.

SMILES	Sm TGR inh	FMDV antiviral	HCMV inh	HCV inhibitor	VACV Venus inh	VACV mCherry inh
Oc1cccc(Nc2nc(N3CCOCC3)nc(N3CCOCC3)n2)c1	-33.0%	u	26.6	u	u	u
COc1ccccc1NC(=S)NC(=O)/C=C/c1ccco1	17.8µM*	-3.5%	-17.4	-22.8%	-3.6%	-13.0%
COC(=O)C1=C(C)N(C)C(=O)/C1=C\c1ccco1	-47.3%	-14.3%	133.3	u	-28.7%	-5.5%
Cc1ccc(NC(=O)Cc2nc(COC(=O)Cc3cccc(C(F)(F)F)c3)cs2)cc1	0.3%	45.2%	15.1	8.4%	-10.4%	-11.0%
O=c1ccc2ccc(Oc3ccc([N+](=O)[O-])cc3Cl)cc2o1	0.4%	8.7%	-11.1	11.2µM*	-21.7%	-24.5%
Cc1ccccc1Nc1c(-c2ccco2)nc2c(C)cccn12	u	-14.2%	-36.1	x	-12.6%	-4.2%
CCC[C@H]1[C@@H](NC(=O)Nc2cccc(C#N)c2)CC[C@@]23CCCN2C(=O)CCC[C@@H]13	x	x	-16.9	x	x	x
COc1ccc(/C=N/NC(=O)CSCC(=O)Nc2ccccc2)cc1	2.3%	0.0%	21.8	-0.4%	x	x
C=CCN(c1ccccc1)S(=O)(=O)c1cccc(C(=O)Nc2ncccc2C)c1	1.7%	1.4%	u	-5.9%	-1.1%	-11.9%
CCOC(=O)c1c(-c2ccc(-c3ccccc3)cc2)csc1NC(=O)CNCCN(C)C	-27.6%	-29.2%	-100.3*	5.62µM*	u	10µM*
CC(/C=N/NC(=O)c1ccc(Br)cc1)=C\c1ccccc1	-6.6%	x	-62.8*	2.3%	-24.2%	-8.4%
O=C(C1=C[C@@H](c2ccc(Br)cc2)C[C@@H](OCCCCO)O1)N1CCOCC1	u	2.5%	8.0	19.8%	-4.5%	-14.7%
Cc1c(C(=O)N2CCC[C@H]2CO)oc2c(F)cccc12	3.5%	53.3%	77.7	-17.0%	x	x
COCCNC(=O)/C(C#N)=C/c1ccc(SC)cc1	-6.1%	19.1%	-26.5	-6.3%	2.1%	-23.4%
CCn1c(=O)c(C(=O)NCCc2ccc(OC)c(OC)c2)c(O)c2ccccc21	16.6%	-14.3%	-8.2	u	x	x
CN1CCN(CCCN2c3ccccc3Sc3ccc(S(=O)(=O)N(C)C)cc32)CC1	-21.5%	u	-24.4	u	-27.6%	u
C/C(=N\Nc1nc(N2CCCCC2)nc(N2CCOCC2)n1)c1cccs1	8.4%	-11.5%	-26.3	10µM*	-6.3%	-5.0%
COc1cccc(/C=N/NC(=O)CSCC(=O)Nc2ccccc2)c1O	0.0%	15.1%	-93.1*	25.1µM*	x	x
O=C(CSCc1ccccc1Br)N/N=C/c1ccc(OCC(=O)N2CCCCC2)cc1	-12.7%	-21.7%	-37.0	-5.0%	-7.9%	-8.1%
N#CCc1c(C#N)c(N)nc(N2CCCC(O)C2)c1C#N (configuration not stated)	2.1%	-1.8%	-3.4	-9.9%	x	x
COCCNC(=O)/C(C#N)=C/c1c(F)cccc1Cl	-0.7%	-27.2%	-75.4*	21.8%	-10.6%	-2.6%
O=C(N/N=C/c1ccc(O)cc1)Nc1cccc2nsnc12	37.1%	-2.2%	-26.7	u	u	10µM*
CCS(=O)(=O)N1CCC2(CC1)OC(=O)C(C)=C2C(=O)NCc1cccc(Cl)c1	1.9%	-4.3%	-3.8	x	-1.1%	-4.1%
CCc1ccc(OCc2ccc(C(=O)O)o2)cc1	35.5µM*	-81.7%	-20.2	13.7%	-11.5%	i
O=C(/C=C/Nc1ccc(F)cc1Br)c1ccccc1	4.6%	2.82µM*	u	0.3%	-3.1%	2.8%
SMILES	Sm TGR inh	FMDV antiviral	HCMV inh	HCV inhibitor	VACV Venus inh	VACV mCherry inh
O=[N+]([O-])c1c(Nc2cccc(O)c2)cc(Cl)c2nonc12	0.355µM*	22.4µM*	-102.0*	u	u	u
CCCCCCCCCCCCC[N+](C)(C)Cc1ccccc1	x	28.2µM*	x	x	11.2µM*	11.2µM*
O=C(NCc1c(Cl)cccc1Cl)c1ccc2nnsc2c1	-1.0%	-5.3%	-18.1	-24.8%	-5.9%	i
CCOC(=O)c1sc(N)c(C(=O)OCC)c1COC(=O)C1CC(=O)N(Cc2ccco2)C1 (configuration not stated)	39.8µM*	-12.4%	29.1	12.6µM*	-22.2%	x
O=S(=O)(NCC(O)COCc1ccco1)c1cccs1 (configuration not stated)	12.6µM*	2.3%	56.8	6.9%	-14.7%	-1.1%
O=C(C1=C[C@H](c2ccc(Br)cc2)C[C@H](OCc2ccc(CO)cc2)O1)N1CCOCC1	-35.4%	-23.2%	-5.7	0.0%	-15.0%	-11.5%
COc1ccc(NC(=O)c2c(C(F)(F)F)nn(C)c2SCc2ccccc2Cl)cc1	-0.1%	-14.0%	1.8	-6.1%	x	x
Cc1ccc(C(=O)N2CCCCCC2)cc1S(=O)(=O)N1CCOCC1	14.4%	36.3%	14.3	12.4%	-7.3%	1.7%
CC(C)c1ccc(OCc2ccc(C(=O)O)o2)cc1	-34.2%	10µM*	-10.0	20.9%	5.8%	-14.3%
CCc1c(C(C)S(=O)(=O)c2ccc(C)cc2)[nH]c(=O)n1-c1ccc(C)cc1 (configuration not stated)	2.82µM*	-6.7%	5.1	-2.4%	-13.7%	-19.6%
OC(COc1cccc2ccccc12)CN1CCN(c2ccccc2)CC1 (configuration not stated)	22.7%	-10.3%	29.2	1.7%	x	x
Clc1ccc2c(N3CCCC3)ccnc2c1	-16.1%	-17.0%	u	u	x	x
COc1ccc(CNCc2ccncc2)cc1OC	-12.8%	8.5%	14.5	9.0%	-18.8%	-5.8%
CCN(CC)C(=O)[C@H]1CC(CC(=O)NCC23CC4CC(CC(C4)C2)C3)C(=O)N2CCc3c([nH]c4ccc(OC)cc34)[C@]12C (some centres not stated)	x	-38.5%	u	u	-16.1%	u
Nc1cc(Nc2ccccc2)c2nonc2c1[N+](=O)[O-]	1.5%	-6.1%	51.3	4.2%	x	x
COc1ccc2[nH]cc(CCNc3ncncc3-c3ccccc3Cl)c2c1	x	35.5µM*	x	x	x	x
C=C1c2cc(C)c(C)cc2NC(=O)N1c1ccccc1	u	12.8%	14.3	-18.0%	-12.9%	-16.3%
COc1cc(OC)c(-c2nc3ccccc3s2)cc1OC	-6.8%	-18.1%	88.4	11.2µM*	x	x
Cc1ccc(-c2cccc(CN3CCN(C(C)C)C(CCO)C3)c2)o1 (configuration not stated)	35.5µM*	-15.7%	-23.2	-24.0%	x	x
O=C1COc2ccc(S(=O)(=O)CCC(=O)N3CCN(c4cccc(Cl)c4)CC3)cc2N1	-12.9%	u	-35.1	19.2%	x	x
Nc1ccccc1-[n+]1c(-c2ccccc2)cc(-c2ccccc2)cc1-c1ccccc1	4.6%	u	u	-6.1%	-16.9%	-25.0%
